Screens (PubChem BioAssay)
SENP7 inh = inhibitors of human SENP7 protease | Q9BQF6 | hit rate 1.5% among 330,000 | recombinant SENP7, Z-RLRGG-aminoluciferin luminescence, 40 min | inhibition, % at 5 µM;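 active means inhibition above about 50% at the single test dose, limit read from the data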;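 further: plate controls were DMSO with enzyme for no effect and no enzyme buffer wells for full effect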
SENP8 block-1 = inhibitors of human SENP8 protease; inhibition, % at 10 µM; hit rate 1.2% among 330,000; Q96LD8; purified SENP8, Z-RLRGG-aminoluciferin cleavage, luminescence; in the data active means inhibition above about 50%
SENP8 block-2 = blocks human SENP8 cleavage of Nedd8 substrate; Q96LD8; recombinant SENP8, Nedd8 substrate fluorescence; inhibition, % at 20 µM; hit rate 0.64% among 360,000; in the data active means inhibition mostly above about 40%, no sharp cut-off; inactive means mostly below about 27%
SENP6 inh = inhibitors of human SENP6 protease | Q9GZR1 | Recombinant SENP6 catalytic domain, aminoluciferin luminescence | inhibition, % at 10 µM | hit rate 1.8% among 330,000 | AID 2599;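 active means inhibition above about 50% at the single tested dose, limit read from the data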;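 further: plate controls were DMSO wells with enzyme for no effect and DMSO wells lacking enzyme for full effect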
Target sequence (Q9GZR1 628-1112 limits assumed): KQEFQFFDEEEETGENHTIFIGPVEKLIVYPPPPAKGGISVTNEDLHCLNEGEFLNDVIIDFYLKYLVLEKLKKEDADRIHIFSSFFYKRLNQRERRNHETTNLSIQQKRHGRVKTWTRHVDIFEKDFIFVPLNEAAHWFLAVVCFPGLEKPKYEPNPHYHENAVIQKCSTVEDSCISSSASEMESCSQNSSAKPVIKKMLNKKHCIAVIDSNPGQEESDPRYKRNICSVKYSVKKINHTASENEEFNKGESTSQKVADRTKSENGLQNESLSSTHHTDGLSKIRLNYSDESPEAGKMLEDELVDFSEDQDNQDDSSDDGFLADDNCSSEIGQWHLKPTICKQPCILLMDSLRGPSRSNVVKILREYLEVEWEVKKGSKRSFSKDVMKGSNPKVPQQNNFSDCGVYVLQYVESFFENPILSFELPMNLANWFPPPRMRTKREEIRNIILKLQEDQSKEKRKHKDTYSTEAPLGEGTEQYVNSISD
HSP90 inh = inhibitors of HSP90 luciferase refolding in rabbit reticulocyte lysate. luciferase refolding luminescence, 3 h. hit rate 0.91% among 290,000. inhibition, % at 5.6 µM. AID 1789;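 active means inhibition above the screen-wide mean plus 3 SD, computed separately per campaign, cut at about 16% in these data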;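 further: 0% = DMSO wells and 100% = 60 µM geldanamycin wells; inhibitors lower the luminescence because luciferase stays unfolded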
LGR2 inh = Drosophila LGR2 receptor signaling inhibition; AID 720647; inhibition, % at 9.99 µM; hit rate 0.35% among 380,000; HEK293 LGR2, CRE-luciferase, bursicon-stimulated, 4 h;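 active means drop in luminescence signal, shown as inhibition above about 50% in the replicate tests, limit read from the data, passing the limit was not always enough; inconclusive means probably only some replicates passing the limit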;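 further: agonist challenge used bursicon conditioned medium at about half maximal strength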
HSP90 inh confirm = confirmation of HSP90 inhibitors; shares compounds with HSP90 inh; rabbit reticulocyte lysate, luciferase refolding luminescence, 3 h; inhibition, % at 5.9 µM; hit rate 64% among 2,300; in the data active means inhibition above about 18%;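 further: 0% = vehicle wells and 100% = reference inhibitor wells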
FLuc counter = counter-screen for HSP90 inhibitors: inhibitors of firefly luciferase. shares compounds with HSP90 inh. purified native firefly luciferase, luminescence. inhibition, % at 5.9 µM. hit rate 48% among 2,300. AID 1847;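 active means inhibition above the mean inhibition of all tested sample wells plus 3 SD, cut at about 10% in these data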;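 further: 0% = DMSO with luciferase and 100% = wells lacking luciferase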
Active calls of the source: *; ? = inconclusive; nt = no result shown. Only some compounds are listed: those with a hit (about 2.3% of all), similar ones and a draw of the others.

SMILES	SENP7 inh	SENP8 block-1	SENP8 block-2	SENP6 inh	HSP90 inh	LGR2 inh	HSP90 inh confirm	FLuc counter
COc1cccc(-c2onc3ccc(C(=O)/C=C/N(C)C)cc23)c1	5	0	-9	19	2	-21	nt	nt
CCN(CC)CCN(Cc1cc2cc3c(cc2[nH]c1=O)OCO3)C(=S)NC	-8	6	-310	23	29*	4	-1	-4
Cc1nc(N/N=C/c2ccccn2)sc1C	nt	nt	nt	nt	80*	102*	90*	86*
COc1ccc(C#Cc2cnc3c(c2)C(=O)N([C@H](C)CO)C[C@H](C)[C@H](CN(C)C(=O)Nc2cccc4ccccc24)O3)cc1OC	nt	nt	nt	nt	nt	-1	nt	nt
COc1ccccc1NC(=O)O/N=C(\N)c1ccccc1	-4	-5	14	-15	17*	-1	-1	-13
COc1ccc(NC(=O)Nc2ccc3c(c2)C(=O)N([C@@H](C)CO)C[C@@H](C)[C@@H](CN(C)C(=O)C2CCCCC2)OCCCC[C@@H](C)O3)cc1	nt	nt	nt	nt	nt	22	nt	nt
Cc1ccc2nc(-c3sc4nc(C)cc(C)c4c3N)[nH]c2c1	-11	-18	-285	-21	25*	nt	23*	19*
Cc1ccc(OCc2ccc(C(=O)O)o2)c([N+](=O)[O-])c1	59*	72*	30	77*	20*	-9	44*	-4
CC1CCC2C(=O)N(c3ccc(NC4CCCCC4)c([N+](=O)[O-])c3)C(=O)C2C1 (stereo not drawn)	2	1	24	-7	0	-2	nt	nt
CCCCOC(=O)CSc1nc(N)c(C#N)c(-c2ccc(OC)cc2)c1C#N	7	-4	-86	-5	25*	nt	5	-6
Cn1c(=O)n(-c2ccc(Cl)cc2)c(=O)c2c3c(sc21)COC(C)(C)C3	0	9	9	11	41*	nt	-3	-5
O=C(COc1ccc2ccccc2c1)NNC(=O)Cc1ccccc1	nt	nt	8	nt	3	nt	nt	nt
Cc1nc(NC(=O)c2ccccc2)sc1-c1csc(Nc2cccc(F)c2)n1	10	30	nt	47	37*	nt	28*	-19
CCCNC(=O)C[C@@H]1CC[C@H]2[C@@H](COC[C@@H](O)CN2C(=O)Nc2cccc(Cl)c2)O1	nt	nt	nt	nt	nt	-6	nt	nt
COc1ccc2c3c(n(C)c2c1)[C@H](CO)N(C(C)=O)CC31CN(C(=O)C2CCOCC2)C1	nt	nt	nt	nt	nt	-4	nt	nt
O=S1(=O)C[C@@H](O)[C@@H](Nc2ccccc2)C1	7	3	23	-1	2	2	nt	nt
COC(=O)NCCOC(=O)N(O)c1ccc(Br)cc1	-11	-10	14	-3	50*	-34	75*	-20
Cc1nc(NC(=O)c2ccco2)sc1C(=O)O	nt	nt	-32	nt	54*	13	64*	-13
CCn1c(C)cc(/C=C2/NC(=O)N(c3ccccc3)C2=O)c1C	-5	-14	-311	-4	31*	1	7	-16
COc1cc(/C=N/N=C(N)N)ccc1OCc1ccc(Cl)cc1	-12	-27	26	-38	5	32	nt	nt
C[C@H](CO)N1C[C@H](C)[C@H](CN(C)Cc2ccc(Cl)c(Cl)c2)OCCCC[C@H](C)Oc2ccc(NC(=O)C3CCCCC3)cc2C1=O	nt	nt	nt	nt	nt	25	nt	nt
CN(C)c1cccc(C(=O)N/N=C/c2ccccc2F)c1	15	-1	-8	-36	36*	86*	73*	60*
Cc1sc2nc3c4ccccc4c(NCc4ccco4)nn3c(=O)c2c1C	76*	71*	-485	72*	79*	nt	6	-17
O=C(COc1ccc(Cl)cc1Cl)Nc1ccc(C(=O)Nc2ccccc2C(=O)O)cc1	-4	-10	-25	0	-5	-24	nt	nt
c1ccc2nc(-c3nccs3)ccc2c1	17	-8	-137	2	1	-42	nt	nt
SMILES	SENP7 inh	SENP8 block-1	SENP8 block-2	SENP6 inh	HSP90 inh	LGR2 inh	HSP90 inh confirm	FLuc counter
COc1ccc(/C=N/Nc2nc3ccccc3[nH]2)c(OC)c1OC	0	38	-303	49	27*	28	54*	62*
O=C(c1ccccn1)N1C[C@H]2[C@@H](c3ccccc31)[C@@H](CO)N2C(=O)C1CC1	nt	nt	nt	nt	nt	-7	nt	nt
CCCN(C)C[C@@H]1OCCCC[C@H](C)Oc2ccc(NC(=O)CCC(F)(F)F)cc2C(=O)N([C@H](C)CO)C[C@@H]1C	nt	nt	nt	nt	nt	5	nt	nt
c1ccc(-c2nn[nH]n2)cc1	2	5	5	-13	-1	-3	nt	nt
O=c1oc2ccc(Cl)cc2nc1/C=C(\O)c1ccco1	-5	-1	6	-27	82*	7	79*	-5
CC(c1ccccc1)n1c(-c2cccs2)nc2c(c(=O)c3ccccc3n2C)c1=O (stereo not drawn)	8	-2	-66	-9	25*	24	-1	-12
C[C@H](CO)N1C[C@H](C)[C@@H](CN(C)Cc2ccncc2)Oc2ncc(C3=CCCCC3)cc2C1=O	nt	nt	nt	nt	nt	12	nt	nt
O=[N+]([O-])c1ccccc1NC(=S)N/N=C/c1ccc(O)c(O)c1	13	17	5	8	43*	-41	2	-21
COc1nc(C)cc(C)c1S(=O)(=O)c1ccccc1	-6	-11	22	-26	18*	-20	-6	-8
CCOC(=O)CNC(=O)/C=C/c1ccc2c(c1)OCO2	-8	-2	-249	-20	-2	-10	nt	nt
CS(=O)(=O)N(CC(=O)O)c1ccc(Oc2ccccc2)cc1	0	3	7	11	17*	-18	3	-3
C[C@@H]1CCCCO[C@H](CN(C)C(=O)C2CCCCC2)[C@@H](C)CN([C@@H](C)CO)C(=O)c2cc(NC(=O)NC3CCCCC3)ccc2O1	nt	nt	nt	nt	nt	3	nt	nt
O=c1c2c([nH]c3ccccc13)CCC2	0	-8	0	-18	20*	-5	-6	-7
CCOC(=O)C(=O)NNc1ccccc1C	5	2	2	0	-1	1	nt	nt
Cc1cccc(OCCCC(=O)Nc2ccc(S(=O)(=O)Nc3ncccn3)cc2)c1C	14	6	-3	-1	25*	11	1	-5
CC(C)c1ccccc1OCC(=O)NCC(c1cccs1)N1CCOCC1 (stereo not drawn)	10	4	6	-1	24*	13	0	-5
C[C@H]1CN([C@@H](C)CO)C(=O)c2ccccc2-c2ccccc2CO[C@@H]1CN(C)C(=O)NC1CCCCC1	nt	nt	nt	nt	nt	16	nt	nt
CN(C)C1=NC(=O)/C(=C\c2ccccc2)S1	-7	7	13	13	38*	-12	-11	-15
CCCNC(=O)Nc1ccc2c(c1)C(=O)N(C)C[C@H](OC)[C@H](C)CN(C(=O)c1ccccc1F)[C@H](C)CO2	nt	nt	nt	nt	nt	-6	nt	nt
NNC(=O)CNC(c1ccccc1)c1cc(Br)ccc1N (stereo not drawn)	-1	-8	24	-10	58*	3	-2	-5
